# Target: Solute carrier family 2, facilitated glucose transporter member 1 (Homo sapiens) (UniProt P11166)
# Assay: ST_JUDE_LEISH: Cytotoxicity at 2uM final concentration against transgenic Leishmania Mexicana promastigotes LmGLUT1 that are glucose transport deficient and complemented with the human glucose transporter GLUT1. Activity is measured by DNA content using SYBR green in vitro
# Format: functional
# Sequence of Solute carrier family 2, facilitated glucose transporter member 1 (Homo sapiens) (P11166 whole entry): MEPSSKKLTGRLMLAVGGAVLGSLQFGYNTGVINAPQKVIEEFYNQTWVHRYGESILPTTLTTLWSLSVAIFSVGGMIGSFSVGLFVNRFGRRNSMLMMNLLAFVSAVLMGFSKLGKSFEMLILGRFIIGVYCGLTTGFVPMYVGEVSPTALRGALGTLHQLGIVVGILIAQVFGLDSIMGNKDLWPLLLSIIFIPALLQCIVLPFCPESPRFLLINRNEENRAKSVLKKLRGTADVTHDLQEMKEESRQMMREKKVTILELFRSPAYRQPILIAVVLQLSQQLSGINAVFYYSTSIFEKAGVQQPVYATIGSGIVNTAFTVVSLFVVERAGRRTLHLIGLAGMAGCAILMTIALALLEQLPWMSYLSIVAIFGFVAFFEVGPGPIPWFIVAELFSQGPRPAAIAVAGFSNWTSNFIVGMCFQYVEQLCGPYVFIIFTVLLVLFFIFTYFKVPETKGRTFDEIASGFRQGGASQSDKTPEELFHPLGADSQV
row,SMILES,inhibition [%]
1,COc1ccc(O)c(C(=O)NCCc2ccc(OC)c(-c3ccc(C(C)(C)C)cc3)c2)c1,4.08
2,N=C(N)NCCCCN(Cc1ccccc1)c1ccccc1,3.52
3,COc1ccc2c(c1)CCCC2C(C)NCC(O)c1cccc(C(F)(F)F)c1 (stereo not given),8.86
4,O=C(Cn1c(=O)cnc2ccccc21)Nc1cccc(C(=O)Nc2cccc(C(F)(F)F)c2)c1,1.09
5,COCCNCc1ccc(-c2ccc(CNc3ccc4ncccc4c3)cc2)cc1,2
6,O=C(NC1CCC(N2CCC(Cc3ccc(F)cc3)CC2)CC1)c1cc2ccccc2[nH]1 (stereo not given),0.56
7,C=CCNC(=O)CCCNC(=N)N,1.5
8,O=C(Nc1ccc(Br)c(C(F)(F)F)c1)c1cccc([N+](=O)[O-])c1,3.35
9,CC1(C)N=C(N)N=C(N)C1c1ccc(Cl)cc1 (stereo not given),4.19
10,CC(=O)c1cccc(NC(=O)NC2CCN(CCCCCNC(=O)/C=C/c3ccc(Cl)c(Cl)c3)CC2)c1,1.56
11,OC(COc1ccccc1-c1nc2ccccc2o1)CN1CCCN(CCc2ccccc2)CC1 (stereo not given),-0.28
12,COc1ccc(-c2cccc(NC(=O)c3cccc(C#N)c3)c2)cc1CN1CCCC1,12.1
13,CCCNCc1ccc(-c2ccc(CN(CCOC)C(=O)CCCOCc3ccccc3)cc2)nc1,3.08
14,Cc1c(Cc2ccccc2)c(=O)oc2c(C)c3c(cc12)CN(CC(C)c1ccccc1)CO3 (stereo not given),4.3
15,CC1Cc2ccccc2N1CC(=O)Nc1cc(C(F)(F)F)ccc1-n1cncn1 (stereo not given),1.94
16,CCN(c1ccccc1)S(=O)(=O)c1ccc(OC)c(NC(=O)c2cccc(C(F)(F)F)c2)c1,10.4
17,CCCCc1cc(NCc2ccncc2)nc(Nc2ccc(OC)cc2)n1,12.9
18,C(=N\Nc1nccc2sc(-c3ccccc3)cc12)/c1cccnc1,4.32
19,Cc1cc(OCCCN2CCC(NS(=O)(=O)c3ccc(Cl)c(Cl)c3)C2)c2ccccc2n1 (stereo not given),3.81
20,CC(=O)c1c(C)[nH]c(C(=O)Nc2ccc(-c3nc4ccc(C)cc4s3)cc2)c1C,-0.62

row,SMILES,inhibition [%]
1,CC(C)(C)OC(=O)Cn1cnc2cc(NC(=O)c3cc([N+](=O)[O-])cc([N+](=O)[O-])c3)ccc21,3.13
2,O=C1NC(c2ccc(N3CCCCCC3)cc2)Nc2ccccc21 (stereo not given),6.32
3,CCCCN(CCCC)CCCCNc1c2ccccc2nc2ccccc12,26
4,O=C(Nc1ccc(Cl)c(Cl)c1)Nc1ccc2nccc(N3CCN(Cc4ccccc4)CC3)c2c1,3.7
5,COc1ccc2c(=NN=C(C)c3ccccn3)cc(C)[nH]c2c1,5.68
6,COc1cc(OC)cc(C(=O)N2CCOC(CCN3CCC(c4ccccc4)CC3)(c3ccc(Cl)c(Cl)c3)C2)c1 (stereo not given),0.22
7,O=C(NCC1CCN(Cc2cccc(C(F)(F)F)c2)C1)c1cc(-c2cccc(Cl)c2)cs1 (stereo not given),1.83
8,CSCCC(C(=O)O)N1C(=O)c2ccccc2C1=O (stereo not given),0.66
9,COc1ccc2[nH]c(C)cc(=NN=Cc3ccccc3Cl)c2c1,5.14
10,O=C(Nc1ccc(-c2nc3ccccc3[nH]2)cc1)c1ccc(S(=O)(=O)N2CCCCC2)cc1,3.08
11,CN1CCN(CCCN(Cc2ccc(-c3cccc(CNC4CCCC4)c3)cc2)C(=O)/C=C/c2ccccc2)CC1,10.2
12,CNCc1ccc(-c2ccc3ccnc(N)c3c2)cc1,2.47
13,Cc1ccc(CN2CCN(Cc3cccc(NC(=O)c4ccc5ccccc5c4)c3)CC2)cc1C,1.24
14,Fc1ccc2[nH]c(-c3ccc(-c4cccc(CN5CCN(CCN6CCOCC6)CC5)c4)cc3)nc2c1,4.48
15,CC(CN(C)C)C(=O)Nc1cccc(-c2ccc(-c3nc4cc(C(F)(F)F)ccc4[nH]3)cc2)c1 (stereo not given),11
16,CCc1cn2c3c(cc(C(=O)N[C@@H](Cc4ccccc4)[C@H](O)CNCC(C)C)cc13)N(C)S(=O)(=O)CC2,3.97
17,CCN(CC)CCN(Cc1ccc(-c2ccc(C(F)(F)F)cc2)cc1)C(=O)Cn1c(CCC2CCCCC2)nc(=O)c2ccccc21,0.48
18,CC(C)C[C@H](NC(=O)c1ccc(OCCN2CCOCC2)cc1)C(=O)N[C@H](/C=N/N1CCNC1=O)CCc1ccccc1,6.57
19,Cc1cccc(CNc2ncc(C)c(NCCC(=O)Nc3ccccc3)n2)c1,15.3
20,O=C(/C=C/c1ccc(C(F)(F)F)cc1)NCCCCCN1CCCN(C(=O)Nc2ccc(Cl)c(Cl)c2)CC1,-0.66
